# Results: PMC5540273 (PLoS ONE, 2017)
# Test system: PIK3C2G
# Conditions: concentration: 1 μM, replicates: in singlicate; n = 1
# 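Note: KINOMEscan kinase panel screen.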
row,Compound,%Inh [%]
1,FC(F)(F)c1ccc(/C=C/c2cncnc2Nc2ccc3[nH]c(Cc4ccccc4)nc3c2)cc1 [GW709199],0
2,O=C(Nc1cccc(-c2nn3ccccc3c2-c2ccnc(Nc3cccc(F)c3)n2)c1)c1c(F)ccc(F)c1Cl [GSK357952],21
3,O=C(Nc1ccccc1F)NC1CCN(c2ccnc(Nc3ccc(F)cc3)n2)CC1 [GSK1379800],0
4,Cc1occc1-c1ncc(OC[C@@H](N)Cc2c[nH]c3ccccc23)cc1-c1ccc2[nH]nc(C)c2c1.O=C(O)C(F)(F)F [GSK682037],0
5,C[C@@H]1CC[C@@H](C(=O)Nc2ccccc2)CN1c1cc(-c2ccc3c(N)n[nH]c3c2)nc(N)n1 [GSK2286062],0
6,Cl.NC(=O)c1cccc(Nc2nccc(Nc3ccc(Oc4c(Cl)cccc4Cl)c(Cl)c3)n2)c1 [GW659009],0
7,Cc1ccc(C(=O)Nc2ccc(Nc3ccnc4cc(-c5nccs5)ccc34)cc2O)cc1.Cl [GW494702],23
8,CNC(=O)c1ccccc1Nc1nc(Nc2ccc(N3CCOCC3)cc2)ncc1Cl.Cl [GSK1576028],0
9,COc1cc(Nc2nccc(-c3c(-c4cccc(NC(=O)c5c(F)cccc5F)c4)nn4ccccc34)n2)cc(OC)c1OC [GSK323521],9
10,Nc1ncnc2c1nc(-c1ccccc1)n2-c1ccccc1 [SKF-97293],6
11,Fc1ccc(-c2ncn(C3CCNCC3)c2-c2ccnc(Oc3ccc(-c4ccccc4)cc3)n2)cc1 [SB-245391],39
12,Cl.Cl.NCC(NCc1ccc(-c2ccnc3[nH]ccc23)s1)c1ccccc1 (stereo not shown) [GSK1321565],0
13,CC(=O)N1CCN(c2ccc(Nc3nccc(-c4sc(C(C)C)nc4-c4cccc(NS(=O)(=O)c5cccc(Cl)c5)c4)n3)cn2)CC1 [GSK1660437],0
14,COc1ccc(Nc2nccc(N3CCC(NC(=O)Nc4cccc(OC)c4)C3)n2)cc1 (stereo not shown) [GSK1379742],0
15,Cl.Cl.NCC(NC(=O)c1cc(-c2ccccc2)c(-c2ccnc3[nH]ccc23)s1)c1ccccc1 (stereo not shown) [GSK1321561],0
16,O=C(Nc1n[nH]c2cc(-c3ccoc3)ccc12)C1CC1 [SB-738481],0
17,Cl.c1ccc(-c2ccc3c(Nc4ccc5[nH]ccc5c4)ccnc3c2)nc1 [GW440138],0
18,COc1cc(Nc2nccc(-c3c(-c4cccc(NC(=O)c5c(F)cccc5F)c4)nn4ncccc34)n2)cc(OC)c1OC [GSK327238],0
19,CCCCc1nn2ncccc2c1-c1ccnc(Nc2ccc(N3CCN(C)CC3)cc2)n1 [GW684941],0

row,Compound,%Inh [%]
1,Nc1ncc(-c2ccc3nccc(-c4ccncc4)c3c2)cc1S(=O)(=O)N1CCOCC1 [GSK1627798],99.1
2,Cc1ccc(S(=O)(=O)Nc2ccc(Nc3nccc(Nc4cccc5[nH]ncc45)n3)cc2)cc1 [GSK581271],0
3,COc1ccc(Nc2nccc(NCCNC(=O)c3cc4ccccc4s3)n2)cc1 [GSK1379896],0
4,NCCCC(NC(=O)c1cc(Br)c(-c2ccnc3[nH]ccc23)s1)c1ccccc1.O=C(O)C(F)(F)F.O=C(O)C(F)(F)F (stereo not shown) [GSK1287544],0
5,CC(C)c1nc(-c2cccc(NS(=O)(=O)c3c(F)cccc3F)c2F)c(-c2ccnc(Nc3ccc(N4CCOCC4)nc3)n2)s1 [GSK2008607],0
6,O=C(NC1CCN(c2ccnc(Nc3ccc(F)cc3)n2)C1)c1cc2ccccc2s1 (stereo not shown) [GSK1379716],0
7,Nc1ncc(-c2cccnc2)c2scc(-c3ccc4c(c3)CCN4C(=O)Cc3ccccc3)c12 [GSK683281],0
8,CC(C)(C)c1ccc2nccc(Nc3cccc(O)c3)c2c1 [GW856795],25
9,COc1cccc(C2=C(Nc3ccc(Cl)c(C(=O)O)c3)C(=O)NC2=O)c1 [SB-390769],100
10,Cc1ccc(F)c(C(=O)Nc2cccc(-c3nn4ccccc4c3-c3ccnc(Nc4cccc(F)c4)n3)c2)c1F [GSK361061],0
11,O=C(Nc1n[nH]c2nc(-c3ccc(O)cc3)ccc12)C1CC1 [SB-710363],0
12,c1ccc(-c2n[nH]cc2Nc2ccnc3ccccc23)nc1 [GW694077],15
13,CCn1c(-c2nonc2N)nc2c(C#CC(C)(C)O)ncc(OCCCCN)c21.O=C(O)C(F)(F)F.O=C(O)C(F)(F)F [GSK507274],11
14,O=C(Nc1cccc(-c2nn3ccccc3c2-c2ccnc(Nc3cccc(C(F)(F)F)c3)n2)c1)c1c(F)cccc1F [GSK292658],22
15,Nc1n[nH]c2cnc(-c3ccccc3)cc12 [SB-642124],0
16,CN(c1ccc(NC(=O)Nc2cc(C(F)(F)F)ccc2F)cc1)c1ccnc(Nc2ccc(S(N)(=O)=O)cc2)n1 [GW809893],39
17,Clc1ccc(-c2nn3ncccc3c2-c2ccnc(Nc3ccc4c(c3)OCCO4)n2)cc1 [GW829116],0
18,Cn1cc(-c2[nH]c3cc(NC(=O)[C@H](N)C4CCCCC4)cc4c3c2C=NNC4=O)cn1,0
